# Reference: publication PMC9838217, “Structure of SALL4 zinc finger domain reveals link between AT-rich DNA binding and Okihiro syndrome”
# Positions count from the first letter of the chain named.
# Biological target: T1, SALL4 ZFC4 R900W (HT-SELEX) (Mus musculus, UniProt Q8BX22 870-940, R900W)
# T1 sequence: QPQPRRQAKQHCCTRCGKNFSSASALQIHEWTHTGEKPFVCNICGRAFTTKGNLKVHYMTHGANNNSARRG
# Test: HT-SELEX; high values mean tight binding
# Conditions: protein: recombinant; vector His6-GST; dsDNA, one strand shown
# Method in brief: (§1)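 Recombinant mouse SALL4 zinc finger cluster 4 (residues 870–940, 1 µg), purified, was mixed with library DNA (1.5 µg in the first cycle, 200 ng thereafter) in 100 µl of buffer containing 10 mM Tris–HCl pH 7.5, 50 mM NaCl, poly(dI-dC) and DTT, and left for 10 min at room temperature. Complexes were captured on Ni2+ beads, washed, amplified by PCR and reselected for up to 6 cycles in triplicate, after which MiSeq sequencing and a 6-mer scan followed. Binding signal is the read fraction of each canonical k-mer, given as fold change relative to the starting random library.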
row,Sequence,binding signal [fold-change vs cycle 0]
1,GGTTGA,0.876 ± 0.0229
2,GAACTC,1.03 ± 0.0309
3,CAGTCC,0.544 ± 0.0287
4,GTCCAC,0.454 ± 0.026
5,ACGATG,0.794 ± 0.00845
6,ACTTGG,0.907 ± 0.0234
7,CCTACA,0.876 ± 0.0282
8,ATGAGG,1.03 ± 0.0436
9,CAACGG,0.419 ± 0.0235
10,GGACTA,0.855 ± 0.0609
11,ATTCCG,0.697 ± 0.0273
12,AGTGTG,0.85 ± 0.0147
13,CTACTC,0.998 ± 0.0566
14,TAGCGA,0.613 ± 0.0291
15,GATGGA,0.978 ± 0.0402
16,ATGGCA,0.607 ± 0.0241
17,ATCGAC,0.632 ± 0.033
18,CAAAAG,1.17 ± 0.0219
19,ACTCGA,0.839 ± 0.0214
20,TTGAAA,1.88 ± 0.0943

row,Sequence,binding signal [fold-change vs cycle 0]
1,ACAACC,0.814 ± 0.0173
2,TCATAA,2.06 ± 0.0751
3,GTGTAA,1.37 ± 0.0544
4,CGTTTA,1.15 ± 0.0184
5,AAAGGG,0.891 ± 0.0422
6,CTCAGA,0.909 ± 0.0246
7,ACGGAT,0.855 ± 0.00544
8,ATTTCC,1.28 ± 0.0652
9,AATAAT,2.66 ± 0.189
10,TTATAA,2.77 ± 0.289
11,AAATCA,1.8 ± 0.0687
12,ATGATC,1.46 ± 0.0896
13,GTAAAA,1.73 ± 0.0898
14,GTTTGA,1.26 ± 0.0348
15,GAACGA,0.856 ± 0.0556
16,AGTGGG,0.528 ± 0.0236
17,CGTAGC,0.356 ± 0.00868
18,CGTGAG,0.501 ± 0.006
19,AATGCA,1.11 ± 0.069
20,CCATGA,0.938 ± 0.011

# Biological target: T2, SALL4 ZFC4 G921D (HT-SELEX) (Mus musculus, UniProt Q8BX22 870-940, G921D)
# T2 sequence: T1 sequence with W31R, G52D
# Test: HT-SELEX; high values mean tight binding
# Conditions: protein: recombinant; vector His6-GST; dsDNA, one strand shown
# Method in brief: as §1
row,Sequence,binding signal [fold-change vs cycle 0]
1,GGTTGA,0.9303 ± 0.00634
2,GAACTC,1.04 ± 0.0772
3,CAGTCC,0.63 ± 0.0382
4,GTCCAC,0.569 ± 0.0681
5,ACGATG,0.87 ± 0.00912
6,ACTTGG,0.936 ± 0.0313
7,CCTACA,0.919 ± 0.0351
8,ATGAGG,1.06 ± 0.0374
9,CAACGG,0.526 ± 0.0596
10,GGACTA,0.897 ± 0.0585
11,ATTCCG,0.798 ± 0.0236
12,AGTGTG,0.909 ± 0.0296
13,CTACTC,0.992 ± 0.0109
14,TAGCGA,0.72 ± 0.0193
15,GATGGA,0.97 ± 0.0258
16,ATGGCA,0.733 ± 0.0739
17,ATCGAC,0.759 ± 0.0482
18,CAAAAG,1.153 ± 0.00875
19,ACTCGA,0.905 ± 0.00699
20,TTGAAA,1.7 ± 0.131

row,Sequence,binding signal [fold-change vs cycle 0]
1,ACAACC,0.875 ± 0.0311
2,TCATAA,1.84 ± 0.154
3,GTGTAA,1.28 ± 0.0793
4,CGTTTA,1.12 ± 0.0221
5,AAAGGG,0.879 ± 0.0118
6,CTCAGA,0.948 ± 0.031
7,ACGGAT,0.887 ± 0.0254
8,ATTTCC,1.25 ± 0.0764
9,AATAAT,2.27 ± 0.265
10,TTATAA,2.3 ± 0.394
11,AAATCA,1.7 ± 0.128
12,ATGATC,1.48 ± 0.0835
13,GTAAAA,1.53 ± 0.125
14,GTTTGA,1.23 ± 0.0615
15,GAACGA,0.9 ± 0.0297
16,AGTGGG,0.608 ± 0.0502
17,CGTAGC,0.479 ± 0.0718
18,CGTGAG,0.607 ± 0.0306
19,AATGCA,1.15 ± 0.0324
20,CCATGA,1.01 ± 0.0502
